High-throughput results (PubChem)
Vif-APOBEC3G blk – inhibitors of Vif-APOBEC3G interaction; Q9HC16; HeLa A3G-eYFP + Vif (tagged APOBEC3G with the HIV-1 protein that degrades it), YFP fluorescence, overnight; 410,000 tested, 0.076% active; Potency, µM (series often up to 46.1 µM), for inactives: at the highest dose activity, negative = active, actives largely listed as inhibitors; AID 602310; also: % is scaled to controls: 0 for no effect and ±100 for the full control effect; nearly all actives have a fitted effect of over 60% in size
Target sequence (Q9HC16 whole entry, looked up): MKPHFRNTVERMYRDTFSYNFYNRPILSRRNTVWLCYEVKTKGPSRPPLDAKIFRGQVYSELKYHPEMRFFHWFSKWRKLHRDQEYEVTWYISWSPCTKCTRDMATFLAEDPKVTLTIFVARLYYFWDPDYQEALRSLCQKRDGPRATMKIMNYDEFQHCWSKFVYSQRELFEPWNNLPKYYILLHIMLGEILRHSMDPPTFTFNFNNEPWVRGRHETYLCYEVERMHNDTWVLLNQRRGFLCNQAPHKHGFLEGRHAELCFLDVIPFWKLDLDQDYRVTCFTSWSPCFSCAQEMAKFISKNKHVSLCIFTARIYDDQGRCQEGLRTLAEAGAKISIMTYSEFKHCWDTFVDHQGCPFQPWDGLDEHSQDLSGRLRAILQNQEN
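Read-out is eYFP fluorescence (Ex 488/Em 500-530) from Vif-expressing HeLa A3G-eYFP cells; more signal means A3G escaped Vif-mediated degradation. Cells plated overnight, compound pinned in, incubated overnight at 37 deg C.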
Epigenetic derep – derepresses silenced GFP reporter in murine cells; Potency, µM (doses to about 53.9 µM), for the others: top-dose GFP activation, hits mostly activators; 280,000 tested, 0.2% active; murine LDR cells, GFP reporter derepression, 30 h; also: % of control where 0% means no effect; nearly all actives have a fitted effect of over 60% in size
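Derepression of a silenced CMV-GFP reporter in murine LDR cells is scored by enumerating GFP-positive cells with a laser-scanning microplate cytometer after 30 hours of treatment at 37 C.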
Vif-A3F inh – blocks the Vif interaction with APOBEC3F | HeLa A3F-eYFP + Vif (tagged APOBEC3F with the HIV-1 protein that degrades it), YFP fluorescence increase | Potency, µM (titrated, usually from 46.1 µM), inactives show at the top dose activity, negative = active | 390,000 tested, 0.2% active | AID 602313; also: % of control where 0% means no effect; nearly all actives have a fitted effect of over 65% in size
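HeLa cells stably expressing A3F-eYFP plus Vif, plated and incubated overnight at 37 deg C, then exposed to compounds overnight at 37 deg C. Blocked degradation read as raised yellow fluorescence (Ex 488/Em 500-530).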
PINK1 modulator – PINK1 expression modulation. AID 624263. 410,000 tested, 0.2% active. PINK1 immunofluorescence, high-content cytometry, 24 h. Potency, µM (top dose mostly 76.6 µM), inactives show top-dose activation (PINK1 increase), most hits filed as activators; active = well fitted activation curve with a large enough effect; inconclusive = small, poorly fitted or top-dose-only effect; cell line not stated here; also: % of control where 0% means no effect; nearly all actives have a fitted effect of over 65% in size
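A stable cell line was treated with compounds at 5 concentrations for 24 hours, with CCCP as control. PINK1 levels and mitochondrial localization were measured by immunofluorescence with mitochondrial, cell and nuclear markers after fixation, read by laser-scanning cytometry.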
An asterisk follows results filed as active. The list is not random: actives were taken first. Their share in the collection is about 0.52%. Unless noted, calls follow the shape of the dose curve; as a rule, active = well fitted curve in the direction sought with a large enough effect; inconclusive = small, poorly fitted or top-dose-only effect, or another doubt; inactive = no such curve, though single readings can be large; an effect the other way counts as inactive or inconclusive. Potency is read from the fitted curve at half-maximal effect.

Screening Cc1ccc(F)cc1S(=O)(=O)NCc1nc(N2CCCC2)c2cccc(C)c2n1 returned PINK1 modulator 0%.
For Cc1nn(CCCC(=O)Nc2cc(Oc3ccccc3)cc([N+](=O)[O-])c2)c(C)c1[N+](=O)[O-] the results were Vif-APOBEC3G blk 2%, Epigenetic derep -1%, Vif-A3F inh -5% and PINK1 modulator 6%.
Screening COc1cc2c3nnc(-c4ccc(F)cc4)c-3cn(Cc3cccc(F)c3)c2cc1OC returned Vif-APOBEC3G blk 7.9µM*, Epigenetic derep 7.1µM*, Vif-A3F inh 6.3µM* and PINK1 modulator inconclusive.
`Cc1cc(C)n(-c2cccc(C(=O)NCC3Cc4cccc(-c5ccccn5)c4O3)c2)n1` (stereo unspecified) gave PINK1 modulator 0%.
O=[N+]([O-])c1ccc(N/N=C/c2c[nH]c3ccccc23)cc1 was read as Vif-APOBEC3G blk 7.9µM*, Epigenetic derep 14µM*, Vif-A3F inh 13µM* and PINK1 modulator -1%.
Screening O=C(NCC1Cc2cccc(-c3nccs3)c2O1)c1ccnc(Cl)c1 (stereo unspecified) returned PINK1 modulator 1%.
Screening Cc1cc(C(=O)N2CCOc3ccc(CN4CCC(Oc5cccnc5)CC4)cc3C2)c(C)o1 returned PINK1 modulator 1%.
`COc1cccc(C2(CC(=O)N3CCC(c4nc5ccccc5o4)CC3)CC(=O)N(C)C2=O)c1` (stereo unspecified) gave PINK1 modulator 0%.
For CN(C(=O)C(C)(C)C)[C@H]1C[C@H]2c3[nH]c4ccccc4c3CCN2C(=O)[C@H]1CO the results were Vif-APOBEC3G blk -17%, Vif-A3F inh -18% and PINK1 modulator 1%.
For COc1cccc(C2(CC(=O)N3CCCCC3CO)CC(=O)N(C)C2=O)c1 (stereo unspecified) the results were PINK1 modulator 0%.
COc1ccc(C(=O)NCC2Cc3cccc(-c4cncnc4)c3O2)c(OC)c1OC (stereo unspecified) was read as PINK1 modulator -1%.
For O=C(NC1CCCC1)c1sc(=S)n2c1[nH]c(=O)c1ccccc12 the results were Vif-APOBEC3G blk -4%, Epigenetic derep 0%, Vif-A3F inh -22% and PINK1 modulator 32µM*.
For O=C(NC(=O)c1ccccc1O)c1ccc(C(F)(F)F)cc1 the results were Vif-APOBEC3G blk -4%, Epigenetic derep 0%, Vif-A3F inh 4% and PINK1 modulator 32µM*.
Screening Cc1ccc(-c2nc3ccccc3s2)cc1NC(=O)c1cc(-n2cnnc2)ccc1Cl returned Vif-APOBEC3G blk 2%, Epigenetic derep -1%, Vif-A3F inh -9% and PINK1 modulator 3.5µM*.
For O=C(NC(=S)NNC(=O)c1ccccc1O)c1ccc(F)cc1 the results were Vif-APOBEC3G blk 2%, Vif-A3F inh 1% and PINK1 modulator -1%.
Cc1cccc2cc(C#N)c(SCC(=O)N3CC(=O)Nc4ccccc43)nc12 was read as Vif-APOBEC3G blk inconclusive, Epigenetic derep 20µM*, Vif-A3F inh inconclusive and PINK1 modulator 4%.
For CCN1CCN(c2nc3ccccc3nc2C(C#N)S(=O)(=O)c2ccc(C)cc2)CC1 (stereo unspecified) the results were Vif-APOBEC3G blk 1%, Epigenetic derep 0%, Vif-A3F inh -17% and PINK1 modulator 1%.
Cc1c(C(=O)NCc2nccs2)cnn1-c1ncc2c(n1)-c1ccccc1CC2 was read as PINK1 modulator 2%.
CCOC(=O)c1ccc(NC(=S)Nc2cccc(C)n2)cc1 was read as Vif-APOBEC3G blk 3%, Epigenetic derep -1%, Vif-A3F inh 11µM* and PINK1 modulator 2%.
Screening CCCCOC(=O)Cn1c(-c2ccccc2)nc2ccccc2c1=O returned Vif-APOBEC3G blk -3%, Epigenetic derep 1%, Vif-A3F inh 5% and PINK1 modulator 2%.
COc1cccc(C2C=C(c3ccc(Br)s3)Nc3ncnn32)c1OC (stereo unspecified) was read as Vif-APOBEC3G blk -1%, Epigenetic derep 0%, Vif-A3F inh inconclusive and PINK1 modulator 4%.
`NC(=O)c1cc2ccccc2o/c1=N/NC(=O)c1cccs1` gave Vif-APOBEC3G blk 4%, Epigenetic derep 10%, Vif-A3F inh 4% and PINK1 modulator 3%.
For O=C(Nc1ccc(OC(F)F)cc1)c1nc(S(=O)(=O)Cc2ccccc2F)ncc1Cl the results were Vif-APOBEC3G blk -8% and PINK1 modulator 0%.
Cc1ccc(C)c2nc3sc(C(=O)N4CCOCC4)c(N)c3cc12 was read as Vif-APOBEC3G blk 10µM*, Epigenetic derep 0%, Vif-A3F inh inconclusive and PINK1 modulator 2%.
COCCCNc1nc2ccccc2nc1NS(=O)(=O)c1ccccc1 was read as Vif-APOBEC3G blk 1%, Epigenetic derep 1%, Vif-A3F inh 22µM* and PINK1 modulator 0%.
For O=C(Nc1cccc([N+](=O)[O-])c1)c1cc2ccccc2cc1O the results were Vif-APOBEC3G blk 3%, Epigenetic derep 0%, Vif-A3F inh -6% and PINK1 modulator 2.5µM*.
Screening CCN1CCS/C1=C\C=C\C1=[N+](CC)CCS1 returned Vif-APOBEC3G blk 14%, Epigenetic derep 1%, Vif-A3F inh -2% and PINK1 modulator 14µM*.
CCOC(=O)c1sc(NC(=S)NC(=O)c2ccco2)nc1C was read as Vif-APOBEC3G blk -1%, Epigenetic derep -1%, Vif-A3F inh 22µM* and PINK1 modulator 0%.
CN(C)c1ccc(/C=C/c2sc3ccccc3[n+]2Cc2ccccc2)cc1 was read as Vif-APOBEC3G blk -7% and PINK1 modulator 40µM*.
`CCCC(=O)NC(c1ccc(OC)cc1)c1ccc2cccnc2c1O` (stereo unspecified) gave Vif-APOBEC3G blk -15%, Epigenetic derep 3.5µM*, Vif-A3F inh 11µM* and PINK1 modulator 0%.
CCN(CC)c1ccc2cc(-c3nnc(Nc4ccc(C)cc4)s3)c(=O)oc2c1 was read as Vif-APOBEC3G blk 4%, Epigenetic derep 0.1µM*, Vif-A3F inh -625% and PINK1 modulator 6%.
For CN1/C(=C\C=C2/SC(=S)NC2=O)C(C)(C)c2ccccc21 the results were Vif-APOBEC3G blk 7.9µM*, Epigenetic derep inconclusive, Vif-A3F inh inconclusive and PINK1 modulator inconclusive.
Screening Cc1sc2nc(CSCC(=O)Nc3ccccc3C#N)[nH]c(=O)c2c1C returned Vif-APOBEC3G blk -3%, Epigenetic derep 2%, Vif-A3F inh 13µM* and PINK1 modulator -1%.
`CCCC(=O)Nc1ccc(NC(=O)c2ccco2)c(OC)c1` gave Vif-APOBEC3G blk -4%, Epigenetic derep -9%, Vif-A3F inh -1% and PINK1 modulator 3.5µM*.
O=C(NCc1cc(C(F)(F)F)ccc1Cl)c1cccc2c1C(=O)c1ccc(N3CCCCC3)cc1S2(=O)=O was read as Vif-APOBEC3G blk -10%, Vif-A3F inh -5% and PINK1 modulator 6%.
Screening O=C(O)c1ccc2nc(-c3cc4cccc(O)c4oc3=O)[nH]c2c1 returned Epigenetic derep -1% and PINK1 modulator 1%.
